According to PubChem BioAssay AID1159580 (chemical genetic matrix, 2015):
The whole screen tested about 5,500 compounds, of which about 2,000 (36%) were called active. Another 18% or so got no clear call; they are omitted. The list shows a part of the results. Unmarked numbers belong to inactive results. Cut-off read from the data, not from the text of the source: active = normalized growth mostly below about 0.91 (no sharp cut-off); inconclusive = no clear call, values can overlap the other calls; inactive = mostly above about 0.92.

Assay: chemical genetic growth profiling, strain panel (AID 1159580);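 note: tested at 20 µM; growth read once vehicle control cultures reached saturation at 30 °C; 1 = growth at the plate median or of vehicle wells; lower values mean less growth of the strain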
Conditions: S. cerevisiae deletion strains, growth OD
[1] = locus YAL013W, strain DEP1, active compounds read low
[2] = locus YBR229C, strain ROT2, active compounds read low
[3] = locus YDL101C, strain DUN1, active compounds read low
[4] = locus YDR150W, strain NUM1, active compounds read low
[5] = locus YEL061C, strain CIN8, active compounds read low
[6] = locus YGR078C, strain PAC10, active compounds read low
[7] = locus YHR030C, strain SLT2, active compounds read low
[8] = locus YHR087W, strain rtc3, active compounds read low
[9] = locus YJR043C, strain POL32, active compounds read low
[10] = locus YJR075W, strain HOC1, active compounds read low
[11] = locus YLR039C, strain RIC1, active compounds read low
[12] = locus YLR058C, strain SHM2 (second series), active compounds read low
[13] = locus YLR085C, strain ARP6, active compounds read low
[14] = locus YLR262C, strain YPT6, active compounds read low
[15] = locus YML094W, strain GIM5, active compounds read low
[16] = locus YMR219W, strain ESC1, active compounds read low
[17] = locus YMR263W, strain SAP30, active compounds read low
[18] = locus YNL153C, strain GIM3, active compounds read low
[19] = locus YNL298W, strain CLA4 (second series), active compounds read low
[20] = locus YNL322C, strain KRE1, active compounds read low
[21] = locus YNR030W, strain Alg12, active compounds read low
[22] = locus YPL055C, strain LGE1, active compounds read low
[23] = locus YPL241C, strain CIN2, active compounds read low
[24] = locus YPR135W, strain CTF4, active compounds read low
[25] = locus YAR019C, strain CDC15, active compounds read low
[26] = locus YBL105C, strain PKC1, active compounds read low
[27] = locus YBR135W, strain CKS1, active compounds read low
[28] = locus YBR136W, strain MEC1, active compounds read low
[29] = locus YBR160W, strain CDC28, active compounds read low
[30] = locus YDL017W, strain CDC7, active compounds read low
[31] = locus YDL028C, strain MPS1, active compounds read low
[32] = locus YDL108W, strain KIN28, active compounds read low
[33] = locus YDL132W, strain cdc53, active compounds read low
[34] = locus YDL214C, strain PRR2, active compounds read low
[35] = locus YDR052C, strain DBF4, active compounds read low
[36] = locus YDR054C, strain cdc34, active compounds read low
[37] = locus YDR226W, strain ADK1, active compounds read low
[38] = locus YDR477W, strain SNF1, active compounds read low
[39] = locus YER123W, strain YCK3, active compounds read low
[40] = locus YER133W, strain GLC7, active compounds read low
[41] = locus YFL009W, strain cdc4, active compounds read low
[42] = locus YFR003C, strain YPI1, active compounds read low
[43] = locus YFR019W, strain FAB1, active compounds read low
[44] = locus YFR028C, strain CDC14, active compounds read low
[45] = locus YGR040W, strain KSS1, active compounds read low
[46] = locus YGR052W, strain FMP48, active compounds read low
[47] = locus YGR092W, strain DBF2, active compounds read low
[48] = locus YHR079C, strain IRE1, active compounds read low
[49] = locus YHR082C, strain KSP1, active compounds read low
[50] = locus YHR205W, strain SCH9, active compounds read low
[51] = locus YIL147C, strain SLN1, active compounds read low
[52] = locus YJL095W, strain BCK1, active compounds read low
[53] = locus YJL128C, strain PBS2, active compounds read low
[54] = locus YJL157C, strain FAR1, active compounds read low
[55] = locus YJR016C, strain ILV3, active compounds read low
[56] = locus YJR066W, strain TOR1 (second series), active compounds read low
[57] = locus YJR066W, strain TOR1, active compounds read low
[58] = locus YKL048C, strain ELM1, active compounds read low
[59] = locus YKL067W, strain YNK1, active compounds read low
[60] = locus YKL193C, strain SDS22, active compounds read low
[61] = locus YKL203C, strain TOR2, active compounds read low
[62] = locus YLR113W, strain HOG1, active compounds read low
[63] = locus YLR133W, strain CKI1, active compounds read low
[64] = locus YLR403W, strain SFP1, active compounds read low
[65] = locus YML070W, strain DAK1, active compounds read low
[66] = locus YMR001C, strain CDC5, active compounds read low
[67] = locus YMR205C, strain PFK2 (second series), active compounds read low
[68] = locus YMR277W, strain FCP1, active compounds read low
[69] = locus YNL006W, strain LST8, active compounds read low
[70] = locus YNL020C, strain ARK1, active compounds read low
[71] = locus YNL183C, strain NPR1, active compounds read low
[72] = locus YNL207W, strain RIO2, active compounds read low
[73] = locus YNL222W, strain SSU72, active compounds read low
[74] = locus YNL307C, strain MCK1 (second series), active compounds read low
[75] = locus YOL136C, strain PFK27, active compounds read low
[76] = locus YOR061W, strain CKA2, active compounds read low
[77] = locus YOR119C, strain RIO1, active compounds read low
[78] = locus YOR231W, strain MKK1, active compounds read low
[79] = locus YOR329C, strain SCD5, active compounds read low
[80] = locus YPL031C, strain PHO85, active compounds read low
[81] = locus YPL153C, strain RAD53, active compounds read low
[82] = locus YPL204W, strain HRR25, active compounds read low
[83] = locus YPL209C, strain IPL1, active compounds read low
[84] = locus YPL256C, strain CLN2, active compounds read low
[85] = locus YPR025C, strain CCL1, active compounds read low
[86] = locus YPR106W, strain ISR1, active compounds read low
[87] = locus YPR111W, strain DBF20, active compounds read low
[88] = strain NNK1, active compounds read low
[89] = strain TSCII, active compounds read low

CC1(C)CC(=O)c2c(S(C)(=O)=O)sc(Br)c2C1
normalized growth [1]: 0.951 | normalized growth [2]: 1.01 | normalized growth [3]: 0.995 | normalized growth [4]: 0.965 | normalized growth [5]: 0.988 | normalized growth [6]: 1.02 | normalized growth (locus YGR229C, strain SMI1, active compounds read low): 0.981 | normalized growth [7]: 0.921 | normalized growth [8]: 1.02 | normalized growth [9]: 1.03 | normalized growth [10]: 1.03 | normalized growth (locus YKL190W, strain CNB1, active compounds read low): 0.998 | normalized growth [11]: 0.91 | normalized growth [12]: 1.01 | normalized growth [13]: 0.881 | normalized growth [14]: 0.907 | normalized growth [15]: 0.977 | normalized growth [16]: 0.993 | normalized growth [17]: 0.983 | normalized growth [18]: 1.02 | normalized growth [19]: 0.98 | normalized growth [20]: 1 | normalized growth [21]: 1 | normalized growth [22]: 0.924 | normalized growth [23]: 0.954 | normalized growth [24]: 0.96

CC(O)(CNCc1ccc(Cl)cc1)CSc1ccccc1Cl (stereo not given)
normalized growth [25]: 0.977 | normalized growth [26]: 0.984 | normalized growth [27]: 0.99 | normalized growth [28]: 0.975 | normalized growth [29]: 0.998 | normalized growth [30]: 0.992 | normalized growth [31]: 0.972 | normalized growth [3]: 0.985 | normalized growth [32]: 0.987 | normalized growth [33]: 0.994 | normalized growth [34]: 0.959 | normalized growth [35]: 1 | normalized growth [36]: 0.988 | normalized growth [37]: 0.98 | normalized growth [38]: 0.952 | normalized growth [39]: 0.862 | normalized growth [40]: 0.952 | normalized growth [41]: 0.99 | normalized growth (locus YFL029C, strain CAK1, active compounds read low): 0.962 | normalized growth [42]: 0.986 | normalized growth [43]: 0.9 | normalized growth [44]: 0.985 | normalized growth [45]: 0.927 | normalized growth [46]: 1.08 | normalized growth [47]: 0.796 | normalized growth [7]: 0.938 | normalized growth [48]: 1 | normalized growth [49]: 1.03 | normalized growth [50]: 1.02 | normalized growth [51]: 0.978 | normalized growth [52]: 1.02 | normalized growth [53]: 1 | normalized growth [54]: 0.973 | normalized growth [55]: 0.991 | normalized growth [56]: 0.875 | normalized growth [57]: 0.998 | normalized growth [58]: 0.98 | normalized growth [59]: 0.971 | normalized growth (locus YKL101W, strain HSL1, active compounds read low): 0.963 | normalized growth [60]: 0.985 | normalized growth [61]: 0.981 | normalized growth [62]: 1.07 | normalized growth [63]: 0.976 | normalized growth [64]: 0.963 | normalized growth [65]: 0.974 | normalized growth [66]: 0.982 | normalized growth [67]: 0.977 | normalized growth [68]: 0.99 | normalized growth [69]: 0.997 | normalized growth [70]: 0.991 | normalized growth (locus YNL161W, strain CBK1, active compounds read low): 0.991 | normalized growth [71]: 1.02 | normalized growth [72]: 0.994 | normalized growth [73]: 0.985 | normalized growth [74]: 0.897 | normalized growth (locus YOL078W, strain AVO1, active compounds read low): 0.99 | normalized growth [75]: 0.975 | normalized growth [76]: 0.964 | normalized growth [77]: 0.928 | normalized growth [78]: 1.02 | normalized growth [79]: 0.992 | normalized growth [80]: 0.955 | normalized growth [81]: 0.951 | normalized growth [82]: 0.923 | normalized growth [83]: 0.984 | normalized growth [84]: 1.01 | normalized growth [85]: 0.988 | normalized growth [86]: 1 | normalized growth [87]: 0.998 | normalized growth [88]: 1 | normalized growth [89]: 0.987

N#CCC(=O)c1cccc(CSc2ccccc2Cl)c1
normalized growth [25]: 0.896 | normalized growth [26]: 0.944 | normalized growth [27]: 0.954 | normalized growth [28]: 0.967 | normalized growth [29]: 0.971 | normalized growth [30]: 0.982 | normalized growth [31]: 0.972 | normalized growth [3]: 0.974 | normalized growth [32]: 0.966 | normalized growth [33]: 0.977 | normalized growth [34]: 0.617 (active) | normalized growth [35]: 0.976 | normalized growth [36]: 0.987 | normalized growth [37]: 0.964 | normalized growth [38]: 0.417 (active) | normalized growth [39]: 0.243 (active) | normalized growth [40]: 0.639 (active) | normalized growth [41]: 0.983 | normalized growth [42]: 0.982 | normalized growth [43]: 0.31 (active) | normalized growth [44]: 0.965 | normalized growth [45]: 0.456 (active) | normalized growth [46]: 0.473 (active) | normalized growth [47]: 1.03 | normalized growth [7]: 0.114 (active) | normalized growth [48]: 0.209 (active) | normalized growth [49]: 0.293 (active) | normalized growth [50]: 0.992 | normalized growth [51]: 0.968 | normalized growth [52]: 0.213 (active) | normalized growth [53]: 1.04 | normalized growth [54]: 0.42 (active) | normalized growth [55]: 0.987 | normalized growth [56]: 0.313 (active) | normalized growth [57]: 0.353 (active) | normalized growth [58]: 0.937 | normalized growth [59]: 0.59 (active) | normalized growth [60]: 0.978 | normalized growth [61]: 0.529 (active) | normalized growth [62]: 0.56 (active) | normalized growth [63]: 0.512 (active) | normalized growth [64]: 1 | normalized growth [65]: 0.405 (active) | normalized growth [66]: 0.976 | normalized growth [67]: 0.812 | normalized growth [68]: 0.973 | normalized growth [69]: 0.319 (active) | normalized growth [70]: 0.437 (active) | normalized growth [71]: 0.584 | normalized growth [72]: 0.966 | normalized growth [73]: 0.961 | normalized growth [74]: 1.04 | normalized growth [75]: 0.382 (active) | normalized growth [76]: 0.553 (active) | normalized growth [77]: 0.504 (active) | normalized growth [78]: 0.43 (active) | normalized growth [79]: 0.969 | normalized growth [80]: 0.189 (active) | normalized growth [81]: 0.21 (active) | normalized growth [82]: 0.162 (active) | normalized growth [83]: 0.966 | normalized growth [84]: 0.343 (active) | normalized growth [85]: 0.972 | normalized growth [86]: 0.996 | normalized growth [87]: 0.968 | normalized growth [88]: 0.971 | normalized growth [89]: 0.973

O=C(Nc1ccccc1SCc1cccc(C(F)(F)F)c1)c1c(F)cccc1Cl
normalized growth [1]: 1 | normalized growth [2]: 1.03 | normalized growth [3]: 1 | normalized growth [4]: 1.01 | normalized growth [5]: 1.03 | normalized growth [6]: 1.02 | normalized growth [7]: 1.01 | normalized growth [8]: 0.998 | normalized growth (locus YJL187C, strain SWE1, active compounds read low): 1.02 | normalized growth [9]: 0.988 | normalized growth [10]: 0.998 | normalized growth [11]: 1.04 | normalized growth [12]: 1.01 | normalized growth [13]: 0.986 | normalized growth [14]: 0.984 | normalized growth [15]: 1 | normalized growth [16]: 1.02 | normalized growth [17]: 0.991 | normalized growth [18]: 1.02 | normalized growth [19]: 1.04 | normalized growth [20]: 1.02 | normalized growth [21]: 0.984 | normalized growth (locus YOL006C, strain TOP1, active compounds read low): 0.963 | normalized growth [22]: 1.02 | normalized growth [23]: 1.01 | normalized growth [24]: 0.942
